# Numbering of substitutions follows the chain as printed.
# What was measured:
# Assay in all cases: PBM; 200 nM protein, PBS
# Details in all cases: dsDNA, one strand shown
# CRX [1] = target: CRX (Homo sapiens, UniProt O43186 26-111)
# PAX4 [2] = target: T1, PAX4 (Homo sapiens, UniProt O43316 9-242, R200K)
# T1 sequence: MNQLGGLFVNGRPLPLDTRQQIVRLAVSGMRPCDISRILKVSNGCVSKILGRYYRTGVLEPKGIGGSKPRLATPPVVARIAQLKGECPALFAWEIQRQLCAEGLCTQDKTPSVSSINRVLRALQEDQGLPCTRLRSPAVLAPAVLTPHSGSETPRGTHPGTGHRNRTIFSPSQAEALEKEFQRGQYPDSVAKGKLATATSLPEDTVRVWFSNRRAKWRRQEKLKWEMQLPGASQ
# PAX4 [3] = target: T2, PAX4 (Homo sapiens, UniProt O43316 9-242)
# T2 sequence: T1 sequence with K192R
# CRX [4] = target: CRX (Homo sapiens, UniProt O43186 26-111, E42D)
# Sequence of CRX (Homo sapiens, UniProt O43186 26-111, E42D) (O43186 26-111 E42D): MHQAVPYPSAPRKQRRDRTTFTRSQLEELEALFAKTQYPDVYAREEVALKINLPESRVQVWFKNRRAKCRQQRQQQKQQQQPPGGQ
# PAX4 [5] = target: T3, PAX4 (Homo sapiens, UniProt O43316 9-242, R200Q)
# T3 sequence: T1 sequence with K192Q
# PITX2 = PITX2 (Homo sapiens, UniProt Q99697 72-157)
# PAX4 [6] = target: T4, PAX4 (Homo sapiens, UniProt O43316 9-242, F177V)
# T4 sequence: T1 sequence with F169V, K192R
# CRX [7] = target: CRX (Homo sapiens, UniProt O43186 26-111, R41L)
# Sequence of CRX (Homo sapiens, UniProt O43186 26-111, R41L) (O43186 26-111 R41L): as the sequence (O43186 26-111 E42D) above, with R16L, D17E counted along it
# ALX4 [8] = target: ALX4 (Homo sapiens, UniProt Q9H161 200-286)
# Sequence of ALX4 (Homo sapiens, UniProt Q9H161 200-286) (Q9H161 200-286): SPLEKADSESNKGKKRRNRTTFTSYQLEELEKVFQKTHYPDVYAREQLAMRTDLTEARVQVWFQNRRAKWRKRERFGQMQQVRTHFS
# ALX4 [9] = target: ALX4 (Homo sapiens, UniProt Q9H161 200-286, Q225E)
# Sequence of ALX4 (Homo sapiens, UniProt Q9H161 200-286, Q225E) (Q9H161 200-286 Q225E): as the sequence (Q9H161 200-286) above, with Q26E counted along it
# PROP1 [10] = target: PROP1 (Homo sapiens, UniProt O75360 56-141)
# Sequence of PROP1 (Homo sapiens, UniProt O75360 56-141) (O75360 56-141): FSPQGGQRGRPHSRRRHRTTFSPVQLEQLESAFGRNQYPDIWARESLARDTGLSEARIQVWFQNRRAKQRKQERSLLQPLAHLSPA
# PROP1 [11] = target: PROP1 (Homo sapiens, UniProt O75360 56-141, R99H)
# Sequence of PROP1 (Homo sapiens, UniProt O75360 56-141, R99H) (O75360 56-141 R99H): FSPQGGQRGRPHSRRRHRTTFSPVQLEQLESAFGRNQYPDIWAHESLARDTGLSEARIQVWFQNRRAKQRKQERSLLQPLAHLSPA
# PROP1 [12] = target: PROP1 (Homo sapiens, UniProt O75360 56-141, F88S)
# Sequence of PROP1 (Homo sapiens, UniProt O75360 56-141, F88S) (O75360 56-141 F88S): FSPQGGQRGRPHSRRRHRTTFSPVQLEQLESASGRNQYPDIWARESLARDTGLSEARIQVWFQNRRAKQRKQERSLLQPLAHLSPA
# PAX4 [13] = target: T5, PAX4 (Homo sapiens, UniProt O43316 9-242, F177Y)
# T5 sequence: T1 sequence with F169Y, K192R
# PAX4 [14] = target: T6, PAX4 (Homo sapiens, UniProt O43316 9-242, R227W)
# T6 sequence: T1 sequence with K192R, R219W
# HOXA2 [15] = target: HOXA2 (Homo sapiens, UniProt O43364 129-215, R185T)
# Sequence of HOXA2 (Homo sapiens, UniProt O43364 129-215, R185T) (O43364 129-215 R185T): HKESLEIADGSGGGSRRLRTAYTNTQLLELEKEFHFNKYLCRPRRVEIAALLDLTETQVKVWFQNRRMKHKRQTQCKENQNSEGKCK
# HOXA2 [16] = target: HOXA2 (Homo sapiens, UniProt O43364 129-215, R185K)
# Sequence of HOXA2 (Homo sapiens, UniProt O43364 129-215, R185K) (O43364 129-215 R185K): as the sequence (O43364 129-215 R185T) above, with T57K counted along it
# HOXA2 [17] = target: HOXA2 (Homo sapiens, UniProt O43364 129-215, Y150S)
# Sequence of HOXA2 (Homo sapiens, UniProt O43364 129-215, Y150S) (O43364 129-215 Y150S): as the sequence (O43364 129-215 R185T) above, with Y22S, T57R counted along it
# HOXA2 [18] = target: HOXA2 (Homo sapiens, UniProt O43364 129-215)
# Sequence of HOXA2 (Homo sapiens, UniProt O43364 129-215) (O43364 129-215): as the sequence (O43364 129-215 R185T) above, with T57R counted along it
# MSX2 [19] = target: MSX2 (Homo sapiens, UniProt P35548 130-214, R199I)
# Sequence of MSX2 (Homo sapiens, UniProt P35548 130-214, R199I) (P35548 130-214 R199I): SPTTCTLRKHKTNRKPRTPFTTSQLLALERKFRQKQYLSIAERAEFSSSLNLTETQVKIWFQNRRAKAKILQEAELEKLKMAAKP
# ALX1 [20] = target: ALX1 (Homo sapiens, UniProt Q15699 118-204, L144V)
# Sequence of ALX1 (Homo sapiens, UniProt Q15699 118-204, L144V) (Q15699 118-204 L144V): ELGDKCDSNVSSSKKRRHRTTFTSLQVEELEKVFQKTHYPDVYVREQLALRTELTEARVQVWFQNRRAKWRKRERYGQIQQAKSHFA
# ALX1 [21] = target: ALX1 (Homo sapiens, UniProt Q15699 118-204, L144R)
# Sequence of ALX1 (Homo sapiens, UniProt Q15699 118-204, L144R) (Q15699 118-204 L144R): as the sequence (Q15699 118-204 L144V) above, with V27R counted along it
# MSX2 [22] = target: MSX2 (Homo sapiens, UniProt P35548 130-214)
# Sequence of MSX2 (Homo sapiens, UniProt P35548 130-214) (P35548 130-214): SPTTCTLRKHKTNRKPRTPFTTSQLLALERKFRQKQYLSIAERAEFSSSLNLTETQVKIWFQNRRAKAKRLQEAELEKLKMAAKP
# VAX1 [23] = target: VAX1 (Homo sapiens, UniProt Q5SQQ9 86-172)
# Sequence of VAX1 (Homo sapiens, UniProt Q5SQQ9 86-172) (Q5SQQ9 86-172): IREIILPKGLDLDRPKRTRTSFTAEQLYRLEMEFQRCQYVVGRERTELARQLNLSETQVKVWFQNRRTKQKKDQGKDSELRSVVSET
# MSX2 [24] = target: MSX2 (Homo sapiens, UniProt P35548 130-214, F161Y)
# Sequence of MSX2 (Homo sapiens, UniProt P35548 130-214, F161Y) (P35548 130-214 F161Y): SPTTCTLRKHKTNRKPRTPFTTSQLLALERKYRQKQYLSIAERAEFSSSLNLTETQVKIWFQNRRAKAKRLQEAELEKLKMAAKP
# VAX1 [25] = target: VAX1 (Homo sapiens, UniProt Q5SQQ9 86-172, T142I)
# Sequence of VAX1 (Homo sapiens, UniProt Q5SQQ9 86-172, T142I) (Q5SQQ9 86-172 T142I): as the sequence (Q5SQQ9 86-172) above, with T57I counted along it
# ALX1 [26] = target: ALX1 (Homo sapiens, UniProt Q15699 118-204)
# Sequence of ALX1 (Homo sapiens, UniProt Q15699 118-204) (Q15699 118-204): as the sequence (Q15699 118-204 L144V) above, with V27L counted along it
# VAX1 [27] = target: VAX1 (Homo sapiens, UniProt Q5SQQ9 86-172, K157R)
# Sequence of VAX1 (Homo sapiens, UniProt Q5SQQ9 86-172, K157R) (Q5SQQ9 86-172 K157R): as the sequence (Q5SQQ9 86-172) above, with K72R counted along it
# HOXC10 [28] = target: HOXC10 (Homo sapiens, UniProt Q9NYD6 254-340)
# Sequence of HOXC10 (Homo sapiens, UniProt Q9NYD6 254-340) (Q9NYD6 254-340): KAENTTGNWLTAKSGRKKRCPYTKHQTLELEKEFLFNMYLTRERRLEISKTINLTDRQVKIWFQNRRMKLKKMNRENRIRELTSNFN
# HOXC10 [29] = target: HOXC10 (Homo sapiens, UniProt Q9NYD6 254-340, K271E)
# Sequence of HOXC10 (Homo sapiens, UniProt Q9NYD6 254-340, K271E) (Q9NYD6 254-340 K271E): as the sequence (Q9NYD6 254-340) above, with K18E counted along it
# Sequence of CRX (Homo sapiens, UniProt O43186 26-111) (O43186 26-111): as the sequence (O43186 26-111 E42D) above, with D17E counted along it
sequence,measurement,setting,value
AAAGATTA,binding signal,CRX [1],"12.9 upbm affinity estimate (log intensity, higher = more binding, comparable within an allelic series)"
same,binding signal,PAX4 [2],"10.9 upbm affinity estimate (log intensity, higher = more binding, comparable within an allelic series)"
same,binding signal,PAX4 [3],"11.2 upbm affinity estimate (log intensity, higher = more binding, comparable within an allelic series)"
same,binding signal,CRX [4],"12.8 upbm affinity estimate (log intensity, higher = more binding, comparable within an allelic series)"
same,binding signal,PAX4 [5],"11.1 upbm affinity estimate (log intensity, higher = more binding, comparable within an allelic series)"
same,binding signal,PITX2,"12.3 upbm affinity estimate (log intensity, higher = more binding, comparable within an allelic series)"
same,binding signal,PAX4 [6],"10.3 upbm affinity estimate (log intensity, higher = more binding, comparable within an allelic series)"
same,binding signal,CRX [7],"12.6 upbm affinity estimate (log intensity, higher = more binding, comparable within an allelic series)"
GGTTAAAC,binding signal,CRX [1],"10.2 upbm affinity estimate (log intensity, higher = more binding, comparable within an allelic series)"
same,binding signal,CRX [4],"9.96 upbm affinity estimate (log intensity, higher = more binding, comparable within an allelic series)"
GAGGGCCC,binding signal,CRX [1],"8.25 upbm affinity estimate (log intensity, higher = more binding, comparable within an allelic series)"
same,binding signal,ALX4 [8],"7.97 upbm affinity estimate (log intensity, higher = more binding, comparable within an allelic series)"
same,binding signal,ALX4 [9],"7.92 upbm affinity estimate (log intensity, higher = more binding, comparable within an allelic series)"
same,binding signal,CRX [4],"8.06 upbm affinity estimate (log intensity, higher = more binding, comparable within an allelic series)"
same,binding signal,PROP1 [10],"6.79 upbm affinity estimate (log intensity, higher = more binding, comparable within an allelic series)"
same,binding signal,PROP1 [11],"6.72 upbm affinity estimate (log intensity, higher = more binding, comparable within an allelic series)"
same,binding signal,PROP1 [12],"6.48 upbm affinity estimate (log intensity, higher = more binding, comparable within an allelic series)"
same,binding signal,CRX [7],"8.14 upbm affinity estimate (log intensity, higher = more binding, comparable within an allelic series)"
CCACGCCA,binding signal,CRX [1],"8.11 upbm affinity estimate (log intensity, higher = more binding, comparable within an allelic series)"
same,binding signal,PAX4 [2],"9.43 upbm affinity estimate (log intensity, higher = more binding, comparable within an allelic series)"
same,binding signal,PAX4 [3],"9.33 upbm affinity estimate (log intensity, higher = more binding, comparable within an allelic series)"
same,binding signal,CRX [4],"8.32 upbm affinity estimate (log intensity, higher = more binding, comparable within an allelic series)"
same,binding signal,PAX4 [5],"9.45 upbm affinity estimate (log intensity, higher = more binding, comparable within an allelic series)"
same,binding signal,PAX4 [6],"9.5 upbm affinity estimate (log intensity, higher = more binding, comparable within an allelic series)"
same,binding signal,PAX4 [13],"9.5 upbm affinity estimate (log intensity, higher = more binding, comparable within an allelic series)"
same,binding signal,PAX4 [14],"9.53 upbm affinity estimate (log intensity, higher = more binding, comparable within an allelic series)"
same,binding signal,CRX [7],"8.24 upbm affinity estimate (log intensity, higher = more binding, comparable within an allelic series)"
CTTACGAC,binding signal,CRX [1],"10.1 upbm affinity estimate (log intensity, higher = more binding, comparable within an allelic series)"
same,binding signal,CRX [4],"10 upbm affinity estimate (log intensity, higher = more binding, comparable within an allelic series)"
CCGGGGCG,binding signal,CRX [1],"8.1 upbm affinity estimate (log intensity, higher = more binding, comparable within an allelic series)"
same,binding signal,HOXA2 [15],"7.04 upbm affinity estimate (log intensity, higher = more binding, comparable within an allelic series)"
same,binding signal,CRX [4],"8.23 upbm affinity estimate (log intensity, higher = more binding, comparable within an allelic series)"
same,binding signal,HOXA2 [16],"10 upbm affinity estimate (log intensity, higher = more binding, comparable within an allelic series)"
same,binding signal,HOXA2 [17],"10.3 upbm affinity estimate (log intensity, higher = more binding, comparable within an allelic series)"
same,binding signal,CRX [7],"8.38 upbm affinity estimate (log intensity, higher = more binding, comparable within an allelic series)"
same,binding signal,HOXA2 [18],"7 upbm affinity estimate (log intensity, higher = more binding, comparable within an allelic series)"
CCTAATAG,binding signal,CRX [1],"9.68 upbm affinity estimate (log intensity, higher = more binding, comparable within an allelic series)"
same,binding signal,CRX [4],"9.47 upbm affinity estimate (log intensity, higher = more binding, comparable within an allelic series)"
CGCTCGCC,binding signal,CRX [1],"7.99 upbm affinity estimate (log intensity, higher = more binding, comparable within an allelic series)"
same,binding signal,CRX [4],"8.05 upbm affinity estimate (log intensity, higher = more binding, comparable within an allelic series)"
same,binding signal,MSX2 [19],"9.42 upbm affinity estimate (log intensity, higher = more binding, comparable within an allelic series)"
same,binding signal,ALX1 [20],"6.31 upbm affinity estimate (log intensity, higher = more binding, comparable within an allelic series)"
same,binding signal,ALX1 [21],"6.41 upbm affinity estimate (log intensity, higher = more binding, comparable within an allelic series)"
same,binding signal,MSX2 [22],"9.46 upbm affinity estimate (log intensity, higher = more binding, comparable within an allelic series)"
same,binding signal,VAX1 [23],"6.87 upbm affinity estimate (log intensity, higher = more binding, comparable within an allelic series)"
same,binding signal,MSX2 [24],"9.5 upbm affinity estimate (log intensity, higher = more binding, comparable within an allelic series)"
same,binding signal,VAX1 [25],"7.1 upbm affinity estimate (log intensity, higher = more binding, comparable within an allelic series)"
same,binding signal,CRX [7],"8.16 upbm affinity estimate (log intensity, higher = more binding, comparable within an allelic series)"
same,binding signal,ALX1 [26],"6.39 upbm affinity estimate (log intensity, higher = more binding, comparable within an allelic series)"
same,binding signal,VAX1 [27],"7.05 upbm affinity estimate (log intensity, higher = more binding, comparable within an allelic series)"
ATCAGTTA,binding signal,CRX [1],"9.84 upbm affinity estimate (log intensity, higher = more binding, comparable within an allelic series)"
same,binding signal,CRX [4],"9.71 upbm affinity estimate (log intensity, higher = more binding, comparable within an allelic series)"
CGGCGTCC,binding signal,CRX [1],"7.94 upbm affinity estimate (log intensity, higher = more binding, comparable within an allelic series)"
same,binding signal,HOXC10 [28],"10 upbm affinity estimate (log intensity, higher = more binding, comparable within an allelic series)"
same,binding signal,CRX [4],"8 upbm affinity estimate (log intensity, higher = more binding, comparable within an allelic series)"
same,binding signal,HOXC10 [29],"10.1 upbm affinity estimate (log intensity, higher = more binding, comparable within an allelic series)"
same,binding signal,CRX [7],"8.06 upbm affinity estimate (log intensity, higher = more binding, comparable within an allelic series)"

# — PMC11006913
